Hits are enriched below; roughly 6.7% of the tested compounds scored in any of these assays.
SW480 rereplic: inducers of DNA re-replication in SW480 colon cancer cells | SW480 DNA re-replication, Hoechst DNA content imaging, 48 h | Potency, µM (series often up to 46.1 µM), for inactives: at the highest dose re-replication activation, usual class: activators | 340,000 compounds, 1.8% hits; note: % of control where 0% means no effect; nearly all actives have a fitted effect of over 55% in size
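Readout is total intensity of Hoechst-stained nuclei, excited at 405 nm and collected at 500-530 nm. Compound treatment lasted 48 hr at 37 C in 5% CO2 before staining.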
KB-V1 cytotox: KB-V1 MDR subline cytotoxicity; KB-V1 MDR cells viability, CellTiter-Glo, 72 h; Potency, µM (series often up to 46.1 µM), most hits filed as cytotoxic; 400,000 compounds, 3.4% hits; AID 1347076; note: % is set by controls: 0 for no effect and ±100 for the full control effect; nearly all actives have a fitted effect of over 60% in size
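Drug-selected KB-V1 cells, grown in DMEM lacking phenol red with 10% FBS, receive compound titrations; after three days at 37 degrees C, surviving cell ATP is quantified by CellTiter-Glo luminescence and responses normalized and curve-fitted.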
PINK1 modulator: changes PINK1 expression. 410,000 compounds, 0.2% hits. PINK1 immunofluorescence, high-content cytometry, 24 h. Potency, µM (titrated, usually from 76.6 µM), inactives show at the top dose activation (PINK1 increase), usual class: activators. AID 624263; active = well fitted activation curve with a large enough effect; inconclusive = small, poorly fitted or top-dose-only effect; cell line not stated here; note: % of control where 0% means no effect; nearly all actives have a fitted effect of over 65% in size
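Stable cell line treated 24 h with compounds at 5 concentrations (CCCP controls), then fixed and immunostained for PINK1 plus nuclear and cell stains; PINK1 immunofluorescence quantified by laser-scanning microplate cytometry.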
MCF10A rereplic: inducers of DNA re-replication in MCF 10A breast cells | Potency, µM (titrated, usually from 46.1 µM), without a hit: top-dose activity, positive = re-replication, actives largely listed as activators | 350,000 compounds, 2.9% hits | MCF 10A DNA re-replication, Hoechst nuclear intensity, 48 h; note: % of control where 0% means no effect; nearly all actives have a fitted effect of over 50% in size
KB-3-1 tox: kills parental KB-3-1 adenocarcinoma cells. 400,000 compounds, 1.4% hits. AID 1347075. KB-3-1 viability, CellTiter-Glo ATP luminescence, 72 h. Potency, µM (series often up to 46.1 µM), actives largely listed as cytotoxic; note: % is set by controls: 0 for no effect and ±100 for the full control effect; nearly all actives have a fitted effect of over 60% in size
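Here the drug-naive KB-3-1 line serves as comparator for MDR sub-line selectivity; cells received compound titrations, 72 h at 37 °C, then CellTiter-Glo readout.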
The depositor's hits bear a star; i = inactive; ? = inconclusive; · = not tested or not shown; [ ] = another dose, or the depositor's remark. Unless noted, calls come from the whole dose curve; as a rule, active = well fitted curve in the direction sought with a large enough effect; inconclusive = small, poorly fitted or top-dose-only effect, or another doubt; inactive = no such curve, though single readings can be large; an effect the other way counts as inactive or inconclusive. Potency is the fitted concentration of half-maximal effect.

SMILES | SW480 rereplic | KB-V1 cytotox | PINK1 modulator | MCF10A rereplic | KB-3-1 tox
O=C(O)c1cc(N/N=C/c2cccc3ccccc23)ccc1Cl | -1.4% | i | 0.8% | 23.1µM* | i
COc1ccc(-n2cc(C(=O)NCCc3cc(OC)ccc3OC)c3ccccc3c2=O)cc1 | · | · | -0.1% | · | ·
Cc1c2ccccc2nc2ccccc12 | -4.9% | i | 8.8% | -2.3% | i
Cc1ccc([N+](=O)[O-])cc1NC(=O)CNC1CCCCC1 | -6.7% | i | 0.8% | -12.1% | i
CCN(CCCNC(=O)c1ccc(Sc2ccc(F)cc2)c(NC(C)=O)c1)c1ccccc1 | · | · | -0.4% | · | ·
CC(C)N(C(=O)c1sc2cc([N+](=O)[O-])ccc2c1Cl)C(C)C | 0.9% | 20.6µM* | 2.2% | 1.2% | i
COc1ccccc1-c1cn(CC[C@@H]2CC[C@H](NC(=O)C3CCC3)[C@@H](CO)O2)nn1 | · | i | · | · | i
O=C(NCc1ccc(F)cc1)C(=O)NCC1OCCN1S(=O)(=O)c1cc(F)ccc1F (stereo not drawn) | · | i | -0.1% | · | i
Clc1ccc(-c2nc(N3CCCCC3)nc3ccccc23)cc1 | 12.6µM* | i | 1.9% | 7.94µM* | i
C=CCNC(=O)C1CC1(c1cccc(C)c1)c1cccc(C)c1 (stereo not drawn) | -20.2% | ? | 3.2% | 3.7% | i
CCOC(=O)c1c(S(=O)(=O)N2CCN(c3cc(Cl)ccc3C)CC2)c(C)n(C)c1C | · | i | 2.2% | · | i
CCOC(=O)c1c(-c2ccccc2Cl)cn2ccccc12 | 3.3% | i | 7.8% | 1.2% | i
CCCn1nc(NC(=O)c2cccs2)c2cc3cc(OC)ccc3nc21 | 14.6µM* | ? | -0.3% | ? | i
Oc1ccc(O)c(C=NNC(=S)NC2CC3CC2C2C=CCC32)c1 (stereo not drawn) | · | ? | 1.7% | · | ?
COc1cc2c(=O)n(Cc3ccccc3)c(=O)n(CC(=O)NCC3CCCO3)c2cc1OC (stereo not drawn) | -3.5% | 20.6µM* | 0.8% | -2.2% | i
CN(C)c1ccc(C2CC(c3cccc(NS(C)(=O)=O)c3)=NN2C(=O)c2ccccc2)cc1 (stereo not drawn) | 6.8% | i | 0.0% | -0.9% | i
COc1ccc(-c2cc(C(F)(F)F)c(C#N)c(SCC(=O)Nc3nc(C)co3)n2)cc1 | ? | i | 8.91µM* | ? | i
O=C(NCc1ccccc1Cl)C1(S(=O)(=O)c2ccc(Cl)cc2)CC1 | -6.2% | i | 1.7% | 4.1% | i
CC(C)Cc1ccc([C@@H](C)C(=O)NS(C)(=O)=O)cc1 | -1.9% | · | · | -0.9% | ·
COCCn1c(=O)c(-c2cccc(C#N)c2)nc2cnc(Nc3ccccc3)nc21 | · | · | 25.1µM* | · | ·
CSC(=S)NCc1cccnc1 | 3.66µM* | i | 9.7% | 3.26µM* | 25.9µM*
Cc1ccc2occ(CN3CCN(c4ccccc4)CC3)c(=O)c2c1 | -2.8% | 23.1µM* | -0.4%[38.3 µM] | ? | i
O=C(NCC1CCCN1S(=O)(=O)c1cccs1)c1cccc(Cl)c1 (stereo not drawn) | 2.91µM* | ? | -0.1% | 8.3% | i
CN1C(=O)N(CC(=O)N2CCN(S(=O)(=O)c3ccc(Cl)s3)CC2)C(=O)C12CCCCC2 | 3.5% | 14.6µM* | 1.1% | 23.5% | i
O=C1C=C(OCCF)CC(c2ccccc2C(F)(F)F)O1 (stereo not drawn) | · | i | · | · | i
SMILES | SW480 rereplic | KB-V1 cytotox | PINK1 modulator | MCF10A rereplic | KB-3-1 tox
CCOC(=O)C1=C(C)N(C[C@@H]2CC[C@@H](Cc3ccc4cc(OC)ccc4c3)O2)C(=O)NC1c1ccc(OC)cc1 (stereo partly drawn) | ? | ? | 0.7% | 4.11µM* | i
CCc1ccc(C2Sc3ccccc3NC3=C2C(=O)c2ccccc23)cc1 (stereo not drawn) | · | ? | 20.8% | · | i
O=C(CC(SCCO)c1ccc(F)cc1)c1ccco1 (stereo not drawn) | ? | i | -2.5% | 20.6µM* | i
COc1cc(OC)c(S(=O)(=O)Nc2ccccc2N2CCCCC2)cc1NC(C)=O | 0.1% | i | 0.1% | -11.9% | i
O=C(COc1ccccc1Cl)NCCNC(=O)c1cccnc1 | -4.9% | i | 1.3% | 0.6% | i
CCn1c(=O)c(C(=O)NNC(=O)c2ccccc2F)c(O)c2ccccc21 | ? | 10.3µM* | 2.6% | ? | 14.6µM*
CCN1CCN(C(c2ccc(F)cc2)c2nnnn2Cc2cccs2)CC1 (stereo not drawn) | ? | i | -2.1% | 23.1µM* | i
COc1ccc(CC(=O)Nc2cccc(/C(C)=N/NC(=O)C3(C)CC3(Br)Br)c2)cc1 (stereo not drawn) | 1.5% | i | -0.5% | 6.9% | i
CCCN(C(=O)Cn1cnc2onc(-c3ccc(F)cc3)c2c1=O)c1cccc(Cl)c1 | · | ? | -4.0% | · | i
C(=C\c1nc(N2CCCC2)c2ccccc2n1)/c1ccccc1 | ? | ? | -3.0% | ? | 23.1µM*
Cc1cccc(-n2c(SCc3cc(=O)n4ccsc4n3)nc3ccccc32)c1 | ? | 13µM* | -2.9% | 7.9% | ?
O=C(NCc1cccs1)c1ccc(Cl)c(S(=O)(=O)N2CCOCC2)c1 | · | i | -0.6% | · | i
COc1cc(CNC2CCCC2)cc(Cl)c1OCc1ccccc1F | -5.6% | 23.1µM* | 23.4%[38.3 µM] | 2.2% | i
COc1ccc(NS(=O)(=O)c2ccc(C)c(C(=O)OC(C)C(=O)N3CCOCC3)c2)cc1 (stereo not drawn) | 70.3% | i | 1.3% | -2.8% | i
Cc1ccc(Sc2c(CO)c(-c3ccccc3)nn2C)cc1 | 0.82µM* | ? | 1.0% | 1.03µM* | ?
CC1(C)CC2CC(C)(CN2C(=O)COC(=O)c2cccc([N+](=O)[O-])c2)C1 (stereo not drawn) | 0.7% | ? | -5.5% | 1.8% | i
O=C(CSc1nc2ccccc2c(=O)n1Cc1ccccc1)NCc1ccco1 | -8.1% | i | 5.62µM* | -4.4% | i
COc1ccc2c(c1)CCc1cnc(-n3ncc(C(=O)N4CCN(CCO)CC4)c3C3CC3)nc1-2 | · | · | 0.2% | · | ·
O=C(COc1ccc(Cl)cc1)Nc1nc(-c2cccs2)cs1 | -2.4% | i | 13.1% | 13µM* | i
COc1cc(NC(=O)CSc2nc3ccccc3cc2Cc2ccccc2)cc(OC)c1 | 5.9% | i | ? | -4.0% | i
CN1C2C=C(N(CCc3c[nH]c4ccccc34)C(=O)c3ccc(Cl)cc3)CC1CC2 (stereo not drawn) | ? | 23.1µM* | 3.6% | 9.8% | ?
O=C(CCS(=O)(=O)c1ccc(F)cc1)Nc1nnc(-c2ccc(F)cc2)o1 | ? | i | -0.1% | ? | i
CCOc1ccc2nc(-c3ccccc3)[nH]c2c1 | 18.4µM* | i | 6.4% | 5.17µM* | ?
CN(C)S(=O)(=O)N1CCN(CC(=O)Nc2cc(Cl)ccc2Cl)CC1 | 6.3% | 18.4µM* | -2.7%[38.3 µM] | 18.4% | i
COc1ccc(OCc2nn3c(Cn4cnc5ccccc54)nnc3s2)cc1 | 14.3% | ? | 14.8%[38.3 µM] | -9.4% | i
CCN(CC)C(=O)CSc1nnc(-c2cc3ccccc3cc2O)n1CC | -1.3% | 2.91µM* | 6.4%[38.3 µM] | -0.5% | 3.26µM*
CCOC(=O)C(NC(=O)CC(C)C)(Nc1sc(C)c(CC)c1C#N)C(F)(F)F (stereo not drawn) | -1.1% | ? | -1.7% | 2.4% | i
CCCCn1c(N)c(N(CCC(C)C)C(=O)c2ccc([N+](=O)[O-])s2)c(=O)[nH]c1=O | ? | i | -0.1% | 23.1µM* | i

Screening results (PubChem)
